Results filed as inconclusive are left out. A number with no mark means an inactive call. Active and inactive are the calls of the source. Calls come from the whole dose curve; as a rule, active = well fitted curve in the direction sought with a large enough effect; inconclusive = small, poorly fitted or top-dose-only effect, or another doubt; inactive = no such curve, though single readings can be large; an effect the other way counts as inactive or inconclusive.
Assays:
[1] = target: Furin (Homo sapiens) (UniProt P09958); assay: Furin counterscreen qHTS for Zika virus inhibitors (AID 1347149); note: nearly all actives have a fitted effect of over 70% in size; note: potency is the fitted concentration of half-maximal effect;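 for activity change, negative = inhibition: purified recombinant full-length human furin enzyme at 5 nM; fluorescence gain from furin cutting a BOC-RVRR-AMC peptide substrate over 15 min; top concentration of the series differs between compounds; plate controls were no-inhibitor control for no effect and no-enzyme control for full effect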
Chain of Furin (Homo sapiens) (P09958 whole entry, looked up): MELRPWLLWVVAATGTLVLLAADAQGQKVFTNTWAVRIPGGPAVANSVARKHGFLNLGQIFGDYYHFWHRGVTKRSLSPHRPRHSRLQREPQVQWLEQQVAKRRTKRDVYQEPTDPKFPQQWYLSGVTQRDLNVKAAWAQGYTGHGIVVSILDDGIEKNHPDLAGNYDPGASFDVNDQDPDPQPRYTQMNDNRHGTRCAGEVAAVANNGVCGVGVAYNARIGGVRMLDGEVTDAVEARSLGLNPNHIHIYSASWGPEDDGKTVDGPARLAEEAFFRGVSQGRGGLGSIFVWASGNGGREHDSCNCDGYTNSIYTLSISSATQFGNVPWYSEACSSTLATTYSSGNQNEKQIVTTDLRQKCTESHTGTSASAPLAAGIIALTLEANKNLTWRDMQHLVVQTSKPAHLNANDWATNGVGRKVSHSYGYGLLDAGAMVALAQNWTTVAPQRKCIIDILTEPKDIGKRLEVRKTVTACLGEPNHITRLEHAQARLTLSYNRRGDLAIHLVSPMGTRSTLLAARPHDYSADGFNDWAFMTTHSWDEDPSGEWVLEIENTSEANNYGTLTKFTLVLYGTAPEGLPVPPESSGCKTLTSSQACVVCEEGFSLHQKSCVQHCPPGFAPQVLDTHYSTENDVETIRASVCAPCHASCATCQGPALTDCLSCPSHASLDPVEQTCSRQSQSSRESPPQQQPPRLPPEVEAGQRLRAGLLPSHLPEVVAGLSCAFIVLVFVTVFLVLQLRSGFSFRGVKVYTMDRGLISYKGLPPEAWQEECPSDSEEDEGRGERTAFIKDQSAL
Method in brief: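 Counterscreen measures cleavage of 2 microM BOC-RVRR-AMC, below its ~15 microM Km, by 5 nM full-length human furin at pH 7.0 after a 15-min compound preincubation. Inhibition derives from the 15-min fluorescence increase at 37C.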

[2] = tested on: Zika virus NS2B-NS3 protease (linked construct); assay: Confirmatory screen NINDS AMC qHTS for Zika virus inhibitors (AID 1347152); note: potency is the fitted concentration of half-maximal effect; nearly all actives have a fitted effect of over 70% in size
Method in brief: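 Purified NS2B-NS3 protease with NS2B hydrophilic domain linked to NS3 protease domain by flexible linker, 1 nM final in 10 mM Tris-HCl pH 8.0, 0.01% Tween 20. Compounds preincubated 15 min, room temperature; Bz-Nle-KRR-AMC 10 microM (Km 18.3 µM); 15-min fluorescence change, 4-parameter Hill fit.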

[3] = tested on: Zika virus NS2B-NS3 protease (unlinked complex); assay: Confirmatory screen GU AMC qHTS for Zika virus inhibitors (AID 1347153); details: Recombinant NS2B-NS3 protease, AMC substrate fluorescence;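 note: enzyme at 25 nM with substrate at 10 µM below its Km of 18.3 µM; potency is the fitted concentration of half-maximal effect; nearly all actives have a fitted effect of over 70% in size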
Method in brief: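 Noncovalent NS2B hydrophilic domain/NS3 protease complex (25 nM) in 10 mM Tris-HCl pH 8.0, 0.01% Tween 20 was preincubated 15 min at room temperature with compounds. Then 10 µM AMC substrate (Km 18.3 µM) was added; fluorescence was read over 15 min and fitted to a 4-parameter Hill equation.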

[4] = Confirmatory screen GU Rhodamine qHTS for Zika virus inhibitors qHTS (AID 1347157); details: purified enzyme assay, Rhodamine110 substrate fluorescence, 15 min; note: potency is the fitted concentration of half-maximal effect; nearly all actives have a fitted effect of over 70% in size
Method in brief: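 Buffer 10 mM Tris-HCl pH 8.0, 0.01% Tween 20. Unlinked protease 25 nM; compound preincubation 15 min, RT, protected from light. Substrate Rhod110, 1.5 microM; ~15% conversion in 15 min.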

[5] = ZIKV-mCherry secondary qHTS for Zika virus inhibitors (AID 1347158); note: top concentration of the series differs between compounds
Method in brief: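 Read-out is percent infection: mCherry-positive Vero cells (nuclear-proximal intensity >450 RFU, 3 SD above negative controls) counted by high-content imaging of Hoechst-stained, PFA-fixed wells after 48-72 h with ZIKV-mCherry at MOI 1 and compound.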

[6] = tested on: Zika virus NS2B-NS3 protease; assay: Primary screen GU AMC qHTS for Zika virus inhibitors (AID 1347154)
Method in brief: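 Unlinked Zika NS2B hydrophilic domain–NS3 protease complex at 25 nM in 10 mM Tris-HCl pH 8.0, 0.01% Tween 20, with an AMC peptide substrate. Fluorescence change (340/450 nm) over 15 min at room temperature, normalized to controls, fitted to 4-parameter Hill.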

For `O=C(/C=C/c1c(C(=O)O)[nH]c2cc(Cl)cc(Cl)c12)Nc1ccccc1`, which Potency [1] is on record?
The Potency was “inactive”.

And the Potency [2]?
Its Potency is 44.1 µM (active).

And the Potency [3]?
Its Potency is 44.1 µM (active).

And the Potency [4]?
The Potency was 2.78 µM (active).

What about the outcome [5] of the same molecule?
The outcome was “inactive”.

For `O=C(O)c1cc(O)c2cccc(O)c2c1O[C@@H]1O[C@H](CO)[C@@H](O)[C@H](O)[C@H]1O`, which Potency [1] is on record?
The Potency was 34.3 µM (active).

And the Potency [2]?
Its Potency is 30.6 µM (active).

What about the Potency [3] of the same molecule?
Its Potency is 30.6 µM (active).

And the Potency [4]?
Its Potency is 10.9 µM (active).

And the outcome [5]?
Its outcome is “inactive”.

Which outcome [6] does the source give for `COC(=O)C1=C(C)NC(C)=C(C(=O)OCCCN2CCC(c3ccccc3)(c3ccccc3)CC2)[C@H]1c1cccc([N+](=O)[O-])c1` here?
Its outcome is “inactive”.

With `CCCCC/C=C\C/C=C\CCCCCCCC(=O)O` as the molecule, how does the activity change, negative = inhibition [6] read?
The activity change, negative = inhibition was 4.61% [at 6.83 µM].

With `O=S(=O)(O)c1cc(O)c2c(N=Nc3ccc(Nc4ccccc4)c4c(S(=O)(=O)O)cccc34)cc(S(=O)(=O)O)cc2c1` as the molecule, how does the Potency [4] read?
Its Potency is 2.82 µM (active).

For `CC1(C)CC[C@]2(C(=O)O[C@@H]3O[C@H](CO)[C@@H](O)[C@H](O)[C@H]3O)CC[C@]3(C)C(=CCC4[C@@]5(C)C[C@@H](O)[C@H](O)[C@@](C)(CO)C5CC[C@]43C)C2C1` (stereo partly drawn), which Potency [4] is on record?
The Potency was 11.7 µM (active).

Which Potency [1] does the source give for `O=C(O)c1cnn(-c2nc3cc(OC(F)(F)F)c(Cl)cc3[nH]2)c1` here?
Its Potency is 90.2 µM (active).

What about the Potency [2] of the same molecule?
The Potency was 40.3 µM (active).

And the Potency [3]?
The Potency was 32 µM (active).

And the Potency [4]?
Its Potency is 12.7 µM (active).

And the outcome [5]?
Its outcome is “inactive”.

For `O=C(O)c1ccc(CCCc2ccc(OCCc3ccc(F)cc3)cc2)o1`, which Potency [2] is on record?
The Potency was 44.1 µM (active).

And the Potency [3]?
Its Potency is 49.4 µM (active).

What about the Potency [4] of the same molecule?
The Potency was 3.12 µM (active).

For `CCCC(=O)Nc1ncnc2c1ncn2[C@@H]1O[C@@H]2COP(=O)(O)O[C@H]2[C@H]1OC(=O)CCC`, which outcome [6] is on record?
The outcome was “inactive”.

Reference: PubChem BioAssay (NCATS)
